The source of these data is PubChem BioAssay (Tox21).

Each structure is given as a SMILES string. Inconclusive results are not listed. Values without a mark were called inactive. The call rests on the fitted dose curve; in most records, active means well fitted cell-killing curve with a large enough effect in the repeat runs; inconclusive means weak or mixed curves, or effect the other way; inactive means flat fitted curve, though single readings scatter.
On the % scale 0 is the no-effect control and ±100 the full control effect.

The test is described as follows: qHTS assay to identify small molecule antagonists of the estrogen receptor alpha (ER-alpha) signaling pathway using the BG1 cell line in the presence of 0.1 nM 17-beta-estradiol - cell viability counter screen (AID 1259241). Further: nearly all actives have a fitted effect of over 40% in size. The conditions noted are these: VM7Luc4E2 (BG1) viability, CellTiter-Fluor protease, 22 h, 0.1 nM estradiol agonist added; series mostly up to 92.4 µM; activity change, negative = cytotoxicity: at the top concentration. From the text:
National Center for Advancing Translational Sciences [NCATS]
NIH Chemical Genomics Center [NCGC]
U.S. Environmental Protection Agency [EPA]
National Institutes of Environmental Health Sciences [NIEHS]
National Toxicology Program [NTP]
U.S. Food and Drug Administration [FDA]
Estrogen receptor (ER), a member of the nuclear hormone receptor plays an important role in development, metabolic homeostasis and reproduction. Two subtypes of ER, ER-alpha and ER-beta, have similar expression patterns with some uniqueness in both types. Endocrine disrupting chemicals (EDCs) and their interactions with steroid hormone receptors like ER causes disruption of normal endocrine function. Therefore, it is important to understand the effect of environmental chemicals in ER signaling pathway. For identifying ER antagonists, VM7Luc4E2 cell line was used to screen against Tox21 compound libraries.
VM7Luc4E2 cell line (provided by Denison MS, University of California) endogenously express full-length ER-alpha and is stably transfected with a plasmid containing four estrogen responsive elements (ERE) upstream of a luciferase reporter gene. The current screening for identification of ER-alpha inhibitors against Tox21 compound libraries used lower concentration (0.1 nM) of 17beta-Estradiol as a stimulator. The cytotoxicity of the Tox21 compound libraries against VM7Luc4E2 cell line was tested by measuring live-cell protease activity using CellTiter-Fluor assay in the same wells.
Tox21 Assay Protocol Summary:
VM7Luc4E2 cells were cultured in phenol red free assay medium containing 10% charcoal stripped FBS for 5 days prior to the assay. The cells were dispensed at 4,000 cells/well in 4 uL of assay medium into white wall/solid-bottom 1536-well plates (Corning Life Sciences, Corning, NY) using a Multidrop Combi (ThermoFisher Scientific, Waltham, MA) dispenser. After the assay plates were incubated at 37C and 5% CO2 for 24 hr, 23 nL of compounds dissolved in DMSO, positive controls or DMSO only was transferred to the assay plates by a Pintool station (Kalypsys, San Diego, CA). The transfer of compounds was followed by the addition of 1 uL of 0.1 nM (final concentration) agonist (17beta-Estradiol)/assay medium using a Flying Reagent Dispenser (FRD, Aurora Discovery, San Diego, CA). The plates were incubated at 37C and 5% CO2 for 22 hr. For cytotoxicity assay, 1 uL of CellTiter-Fluor reagent (Promega Corporation, Madison, WI) was added to each well using the FRD and after 30 min incubation at 37C and 5% CO2, The fluorescence intensity was measured using ViewLux plate reader (PerkinElmer, Shelton, CT).
(Quantitative high-throughput screening tests each substance at several concentrations.)
`CCCSP(=O)(OCC)Oc1ccc(Br)cc1Cl` (stereo not given): the “activity change, negative = cytotoxicity” value is 0.882% [at 42.5 µM].
The same measure for `CC(C)(C)C(=O)C(Oc1ccc(Cl)cc1)n1cncn1` (stereo not given): 4.65%.
Turning to `CC1=C(C(=O)O)N2C(=O)[C@@H](N)[C@H]2SC1`, the activity change, negative = cytotoxicity is 0.956% [at 19 µM].
With `CNC(=O)Oc1cccc(C(C)C)c1`, the “activity change, negative = cytotoxicity” value is -0.431%.
The same measure for `COC(=O)C1=CCCN(C)C1`: 2.96% [at 42.5 µM].
The same measure for `ClC(Cl)C(Cl)Cl`: 12.6%.
The same measure for `Nc1cc2c3c(c1)C(c1ccccc1)=N[C@@H](NC(=O)c1cccnc1)C(=O)N3CC2`: -4.61%; for `COc1ncc(F)c2nc(S(=O)(=O)Nc3c(F)cccc3F)nn12`: 1.49% [at 42.5 µM]; for `COP(=S)(OC)Oc1ccc(S(N)(=O)=O)cc1`: 1.58% [at 42.5 µM].
With `CS(=O)(=O)c1cc(C(F)(F)F)ccc1C(=O)c1cnoc1C1CC1`, the “activity change, negative = cytotoxicity” value was 0.983%.
Turning to `O=C1OC(=O)C2C1C1(Cl)C(Cl)=C(Cl)C2(Cl)C1(Cl)Cl` (stereo not given), the “activity change, negative = cytotoxicity” value is -0.114%.
The same measure for `CCOP(=S)(OCC)Oc1nc(Cl)n(C(C)C)n1`: -21.3%.
As to `CC(C)CP(=S)(S)CC(C)C`, the “activity change, negative = cytotoxicity” value is 1.84%.
For the molecule `N#CC(O)c1ccccc1` (stereo not given), the “activity change, negative = cytotoxicity” value is 7.76%.
The same measure for `CCC1(c2ccccc2)C(=O)NC(=O)NC1=O`: 15.9%; for `N#Cc1ccncc1`: -8.44%.
The same measure for `CC(N)=S`: -1.55%; for `Cc1cc(C)nc(Nc2ccccc2)n1`: 0.575%.
As for `NC(=S)C(N)=S`, the “activity change, negative = cytotoxicity” value is 14.9%.
The same measure for `CSc1nc(N=[N+]=[N-])nc(NC(C)C)n1`: 6.45%.
The same measure for `COc1cc(OC)nc(Oc2cccc(Oc3nc(OC)cc(OC)n3)c2C(=O)O)n1`: -2.89%.
On to `CC(C(O)c1ccccc1)N(C)C/C=C/c1ccccc1` (stereo not given), for which the “activity change, negative = cytotoxicity” value was -15.8% [at 42.5 µM].
With `CC(=O)C(Cl)Cl`, the “activity change, negative = cytotoxicity” value is -4.79%.
On to `CN1CCN(C(=O)O[C@H]2c3nccnc3C(=O)N2c2ccc(Cl)cn2)CC1`, for which the “activity change, negative = cytotoxicity” value is 14% [at 42.5 µM].
The same measure for `CCN(CC)c1nc(C)cc(OP(=S)(OC)OC)n1`: -0.764%; for `COc1cccc(C(=O)NN(C(=O)c2cc(C)cc(C)c2)C(C)(C)C)c1C`: -21.8%.
`Cc1cc(C)c(C(=O)P(=O)(C(=O)c2c(C)cc(C)cc2C)c2ccccc2)c(C)c1`: the “activity change, negative = cytotoxicity” value is 3.97%.
As for `O=C(N[C@H]1CN2CCC1CC2)c1cc2ccoc2cn1`, the “activity change, negative = cytotoxicity” value is -2.28%.
The same measure for `O=C(Nc1ccccc1)N(Cc1ccc(Cl)cc1)C1CCCC1`: -18.2%.
The same measure for `COc1cc(OC)nc(Sc2cccc(Cl)c2C(=O)O)n1`: -3.63%; for `N#CCBr`: 2.85%.
The same measure for `CCCCCCBr`: -2%; for `OC(c1ccc(F)cc1)(c1cncnc1)c1ccccc1Cl` (stereo not given): 0.115%.
In the case of `CC1(C)CON(Cc2ccccc2Cl)C1=O`, the “activity change, negative = cytotoxicity” value is 0.0571%.
The same measure for `CN1CCC(O)(c2ccc(F)cc2)C(C(=O)c2ccc(F)cc2)C1` (stereo not given): -1.02% [at 42.5 µM]; for `O=C(Oc1ccc(Br)cc1)N1CCN2CCC1CC2`: -0.486%; for `CCOP(=S)(OCC)Oc1cc(-c2ccccc2)on1`: -7.28%.
The same measure for `CCOC(=O)C1(c2ccccc2)CCN(CCc2ccc(N)cc2)CC1`: -13.6% [at 42.5 µM].
The same measure for `O=C1CN2CCOC2(c2ccccc2Cl)c2cc(Cl)ccc2N1` (stereo not given): -3.32% [at 42.5 µM].
With `C[C@]12CC[C@H]3[C@@H](CCC4=CC(=O)CC[C@@]43C)[C@@H]1CC[C@@H]2C(=O)O`, the “activity change, negative = cytotoxicity” value is -0.907% [at 42.5 µM].
